Experiment [1] in a line: Tanguay_ZF_120hpf_SWIM_legacy: (Legacy) Oregon State University Tanguay Lab 120 Hour Post-fertilization zebrafish Assay for Swim Bladder Malformation (AID 2283654).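 Note: swim bladder malformation in each larva scored yes or no under brightfield.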 The method, boiled down:
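Dechorionated wild-type Tropical 5D zebrafish embryos, one per well from 6 hpf, were statically exposed at 28C until 120 hpf in 0.64% DMSO. Swim bladder malformation scored as present/absent by brightfield microscopy; not scored in dead larvae.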

Experiment [2] can be described thus: Tanguay_ZF_120hpf_TRUN_legacy: (Legacy) Oregon State University Tanguay Lab 120 Hour Post-fertilization zebrafish Assay for Truncated Body (AID 2283655). Summed up:
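Dechorionated Tropical 5D wild-type embryos placed singly from 6 hpf and statically exposed to 120 hpf at 28C, final DMSO 0.64%. Truncated body scored as present/absent by brightfield; not scored in dead embryos.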

The nature of experiment [3]: Tanguay_ZF_120hpf_NC_legacy: (Legacy) Oregon State University Tanguay Lab 120 Hour Post-fertilization zebrafish Assay for Notochord and Tail Malformation (AID 2283656). Summed up: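 Dechorionated 5D zebrafish, 1/well from 6 hpf; static exposure to 120 hpf, 28C, sealed, dark; final DMSO 0.64% v/v. NC scored binary (present/absent); dead embryos not scored. Fit vs DMSO baseline, gain direction.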

Experiment [4] in a line: CCTE_Simmons_CellTiterGLO_HEK293T: Viability Assessment in CCTE's Assays for Thyroperoxidase (TPO) Inhibition, Simmons Lab (AID 2283665).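 For AC50: cells exposed to compound for 24 h before readout; actives reduce ATP signal below DMSO vehicle meaning cytotoxicity.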 The method, boiled down: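 Cytotoxicity counter-screen: human HEK293T cells in low-serum (1% FBS) medium receive test chemical, 5 nM to 87.5 uM final, for 24 h; ATP is quantified by luciferase luminescence.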
On the technique in general: Cellular ATP, detected with luciferase, serves as a proxy for viable cell number.

Experiment [5] is described as follows: Tanguay_ZF_120hpf_TR_legacy: (Legacy) Oregon State University Tanguay Lab 120 Hour Post-fertilization zebrafish Assay for Touch Response (AID 2283667). The method, boiled down:
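Tropical 5D wild-type zebrafish embryos statically exposed to 120 hpf at 28°C, sealed and dark-covered, 0.64% DMSO final; touch response scored as present/absent by brightfield microscopy at 120 hpf. Trimethyltin chloride 5 uM positive control; dead embryos not scored.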

Experiment [6] in a line: CCTE_Padilla_ZF_144hpf_TERATOSCORE: (Legacy) CCTE's 144 Hour Post-fertilization zebrafish Assay Teratoscore, Padilla Lab (AID 2283679; active = hit-call score of the fitted dose curve at least 0.9, where 1 is the maximum; inactive = score below 0.9;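 for AC50: zebrafish embryos with chorions exposed by immersion from 6-8 hpf to 5 dpf with daily renewal; teratogenicity score from eye scoring of death hatching and malformations at 144 hpf; higher score means more developmental defects relative to DMSO baseline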). The method, boiled down:
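Larvae scored by eye at 144 hpf for death, hatching and malformations after a day in clean Hanks'. Before that, daily-renewed exposure at 80 uM (0.4% DMSO, 26C) from roughly 6-8 hpf through 5 dpf, 4 embryos per chemical.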

The nature of experiment [7]: STM_H9_OrnithineISnorm_perc: Stemina devTOX quickPredict H9 human embryonic stem cell (hESC)-based Assay for Ornithine (ORN) Metabolite Biomarker, Normalized (AID 2283712; active = hit-call score of the fitted dose curve at least 0.9, where 1 is the maximum; inactive = score below 0.9;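 note: ornithine released into spent medium during last day measured by mass spectrometry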). Summed up: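 Cells: undifferentiated H9 hESC. Dosing: 72 h, media replaced every 24 h. Sample: final 24-h conditioned media, 40% acetonitrile. Read: UPLC-HRMS ornithine area vs 13C standard, % DMSO control.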

Experiment [8] can be described thus: STM_H9_CystineISnorm_perc: Stemina devTOX quickPredict H9 human embryonic stem cell (hESC)-based Assay for Cystine (CYSS) Metabolite Biomarker, Normalized (AID 2283713; active = hit-call score of the fitted dose curve at least 0.9, where 1 is the maximum; inactive = score below 0.9). The method, boiled down: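 Secreted cystine was measured by UPLC-HRMS in H9 hESC medium after 72h compound exposure with 24-hourly replenishment. Values are standard-normalized areas relative to 0.1% DMSO.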

The nature of experiment [9]: STM_H9_OrnCyssISnorm_ratio: Stemina devTOX quickPredict H9 human embryonic stem cell (hESC)-based Assay for Ornithine (ORN):Cystine (CYSS) Ratio (AID 2283714). Summed up: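 Undifferentiated H9 hESCs exposed 72 h, media and compound replaced every 24 h; final 24-h conditioned media deproteinized and analysed by UPLC-HRMS against C13 spike-ins. Value is the internal-standard-normalized ORN/CYSS ratio versus 0.1% DMSO.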

Experiment [10] in a line: CEETOX_H295R_MTT_cell_viability: Viability Assessment in the CeeTox HT-H295R MTT Assay (AID 2283718; active = hit-call score of the fitted dose curve at least 0.9, where 1 is the maximum; inactive = score below 0.9). The method, boiled down: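 Human H295R adrenal cells, prestimulated 48 h with 10 uM forskolin, were exposed 48 h to chemicals in 0.1% DMSO. Viability was measured in the same wells by MTT (0.5 mg/ml, 4 h, 37 C), absorbance 570/650 nm, as percent of controls.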
Experiment [11] is described as follows: Tanguay_ZF_120hpf_ActivityScore_legacy: (Legacy) Oregon State University Tanguay Lab 120 Hour Post-fertilization zebrafish Assay Score for Activity (AID 2283742). The method, boiled down:
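Dechorionated Tropical 5D embryos, one per well from 6 hpf, statically exposed to 120 hpf at 28 °C in 0.64% DMSO. Mortality and malformations scored binary by brightfield microscopy; activity score combines 18 endpoints, fitted positively versus DMSO.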

Experiment [12] has as its system Thyroperoxidase (TPO), gene 445522. The experiment is described as follows: CCTE_Simmons_GUA_TPO: CCTE's Guaiacol Assay for Thyroperoxidase (TPO) Inhibition, Simmons Lab (AID 2283750). The method, boiled down: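 Porcine thyroid microsomes (25 ug) in 200mM potassium phosphate, preincubated 30 s at 37C with compound (8 concentrations, 5 nM–87.5 uM) and 35mM guaiacol; 1mM H2O2 starts reaction. Absorbance change at 450nm over first 80 s; loss of signal versus DMSO, three replicates.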

Read-out in experiment [13]: solute carrier (SLC10A1), SLC10A1 (gene 6554)
The experiment is described as follows: LTEA_HepaRG_SLC10A1: Life Technologies and Expression Analysis (LTEA) Assay for solute carrier (SLC10A1) using HepaRG (AID 2283657; active = hit-call score of the fitted dose curve at least 0.9, where 1 is the maximum; inactive = score below 0.9). To be noted: mRNA level, 48 h; actives raise or lower the signal. Summed up:
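HepaRG cells (single lot) exposed 48 h in serum-free induction medium, 8-point half-log series from 100 uM top in 0.5% DMSO, duplicate. SLC10A1 mRNA by qRT-PCR normalised to ACTB, GAPDH, POLR2A; bidirectional fit versus DMSO.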

Read-out in experiment [14]: matrix metalloproteinase-1 (MMP1), MMP1 (gene 4312)
Nature of the experiment: LTEA_HepaRG_MMP1: Life Technologies and Expression Analysis (LTEA) Assay for matrix metalloproteinase-1 (MMP1) using HepaRG (AID 2283658; active = hit-call score of the fitted dose curve at least 0.9, where 1 is the maximum; inactive = score below 0.9). Particulars: mRNA level, 48 h; actives raise or lower the signal. Summed up: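 Differentiated human HepaRG cells, 48 h post-plating in serum-free induction medium, were exposed 48 h to eight half-log concentrations topping at 100 uM in 0.5% DMSO, duplicate. MMP1 mRNA measured by Fluidigm TaqMan qRT-PCR, normalized to ACTB, GAPDH, POLR2A; bidirectional fits versus DMSO.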

Read-out in experiment [15]: Cytochrome P450 (CYP24A1_1), CYP24A1 (gene 1591)
Nature of the experiment: LTEA_HepaRG_CYP24A1_1: Life Technologies and Expression Analysis (LTEA) Assay for Cytochrome P450 (CYP24A1_1) using HepaRG (AID 2283671; active = hit-call score of the fitted dose curve at least 0.9, where 1 is the maximum; inactive = score below 0.9). To be noted: mRNA level, 48 h; actives raise or lower the signal. Summed up: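 Differentiated human HepaRG cells in serum-free induction medium, exposed 48 h in duplicate to eight half-log concentrations from 100 uM top, 0.5% DMSO. Transcript measured by TaqMan qRT-PCR, normalised to ACTB, GAPDH, POLR2A; bidirectional fitting versus DMSO.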

Our source for the outcome and AC50 values is PubChem BioAssay (EPA / NIEHS).

Records with an inconclusive call do not appear. Active and inactive are the calls of the source. Rule for the calls, unless noted: active = hit-call score of the fitted dose curve at least 0.9, where 1 is the maximum; inconclusive = response in the unintended direction; inactive = score below 0.9.

By AC50 is commonly meant the concentration at which the activity in the assay is half-maximal.

For `Cc1c(C(=O)O)c(O)cc2c1C(=O)c1c(O)c([C@@H]3O[C@H](CO)[C@@H](O)[C@H](O)[C@H]3O)c(O)c(O)c1C2=O`, the result in [1], in experiment [2], in [3], in [5], in experiment [6] and in experiment [7] was inactive. Further, the result in experiment [8], in experiment [9], in experiment [10] and in experiment [11] was inactive. Besides, in experiment [4], the concentration at half-maximal activity (AC50) is 12.6 µM (active).
For the compound `CCOC(=O)C(C)(C)Oc1ccc(Cl)cc1`, the call in experiment [1], in [3] and in experiment [5] was inactive. Further, the values for the AC50 in experiment [2] and in experiment [6] were 65.3 µM (active) and 2.86 µM (active), respectively.
In the case of `COCCOC[C@H](CC1(C(=O)NC2CCC(C(=O)O)CC2)CCCC1)C(=O)Oc1ccc2c(c1)CCC2` (stereo partly specified), the result in experiment [1], in experiment [2], in experiment [3] and in [5] was inactive.
Regarding `Cc1cc(=O)[nH]c(=S)[nH]1`, the compound was called inactive in experiment [1], in experiment [2], in [3], in experiment [4] and in [5]. Further, the AC50 in [12] was 7.71 µM (active).
In the case of `Cc1ccc(C)c(O)c1C`, the outcome in experiment [1], in experiment [2], in experiment [3], in experiment [4], in [5] and in experiment [12] was inactive.
Turning to `COc1cc(S(=O)(=O)O)c(C)cc1N=Nc1c(O)ccc2cc(S(=O)(=O)O)ccc12`, the compound was called inactive in experiment [1], in [2], in [3], in [5] and in experiment [11]. The half-maximal activity concentration (AC50) in [4] was 13.4 µM (active).
Consider `Cc1ccc(N(C)C)cc1`, for which the compound was classed as inactive in experiment [1], in [2], in experiment [3], in experiment [4] and in [11]. In addition, in [12], the half-maximal activity concentration (AC50) is 95.1 µM (active).
Turning to `CN1CCCC1=O`, the compound was called inactive in [1], in experiment [2], in [3], in experiment [13], in experiment [14] and in [4]. For the same compound, the compound was classed as inactive in experiment [5], in experiment [15] and in experiment [11].
On to `Cc1oc(-c2ccccc2)nc1CCOc1cccc2c1ccn2CCC(=O)O`, for which the result in [1], in experiment [2], in experiment [3], in experiment [4], in [5] and in [7] was inactive. In addition, the compound was called inactive in experiment [10] and in [11]. The AC50 in [6] is 16.1 µM (active); in experiment [8], 10.5 nM (active).
Regarding `CCOC(=O)CCC(=O)OCC`, the outcome in experiment [1], in experiment [2] and in [3] was inactive.
